# Source: PubChem BioAssay (Tox21)
# Values without a mark were called inactive. Records with an inconclusive call do not appear. Entries that show only a call come without a potency. Active and inactive are the calls of the source. Calls come from the whole dose curve; as a rule, active = well fitted curve in the direction sought with a large enough effect in the repeat runs; inconclusive = weak or mixed curves; inactive = no such curve, though single readings can be large; an effect the other way counts as inactive or inconclusive.
# What was measured:
# [1] = A CellTox Green Cytotoxicity Assay to monitor cytotoxicity in HEK293 cells - 40 hour (AID 1224871); note: nearly all actives have a fitted effect of over 45% in size
# Procedure, shortened: (§1)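 Seeding of HEK293 cells together with cytotoxicity dye preceded a 5 h incubation at 37 C/5% CO2. Test compounds in DMSO were then added and fluorescence monitored across 40 h.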
# [2] = qHTS RealTime-Glo MT Cell Viability Assay in HEK293 cells - 16 hour (AID 1224872); note: top concentration of the series differs between compounds; nearly all actives have a fitted effect of over 50% in size
# Procedure, shortened: (§2)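 Luminescence generated by NanoLuc from substrate produced by living HEK293 cells served as the viability signal. Each value reflects the reading at its stated time point during continuous 40 h compound exposure at 37 C.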
# [3] = qHTS RealTime-Glo MT Cell Viability Assay in HepG2 cells - 8 hour (AID 1224873); note: nearly all actives have a fitted effect of over 55% in size
# Procedure, shortened: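 Real-time viability: cells seeded at 600 per well together with NanoLuc and cell-permeant prosubstrate, compounds added after 5 h incubation. Luminescence tracked at 0, 8, 16, 24, 32 and 40 h of exposure.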
# [4] = A CellTox Green Cytotoxicity Assay to monitor cytotoxicity in HEK293 cells - 24 hour (AID 1224875); note: series mostly up to about 77 µM; nearly all actives have a fitted effect of over 45% in size
# Procedure, shortened: as §1
# [5] = A CellTox Green Cytotoxicity Assay to monitor cytotoxicity in HepG2 cells - 16 hour (AID 1224876); note: nearly all actives have a fitted effect of over 45% in size
# Procedure, shortened: (§3)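 Nonlytic assay: viable cells exclude the dye, so fluorescence scales with cell death. HepG2 at 600 cells/well, compounds added after 5 h, signal read across 40 h.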
# [6] = qHTS RealTime-Glo MT Cell Viability Assay in HepG2 cells - 32 hour (AID 1224877); note: nearly all actives have a fitted effect of over 55% in size
# Procedure, shortened: (§4)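 Tox21 10K library screened in qHTS format on HepG2 cells carrying RealTime-Glo reagents. Compounds were added after a 5 h preincubation, and the luminescent signal from continuous culture was measured repeatedly during 40 h treatment.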
# [7] = A CellTox Green Cytotoxicity Assay to monitor cytotoxicity in HepG2 cells - 24 hour (AID 1224878); note: nearly all actives have a fitted effect of over 45% in size
# Procedure, shortened: as §3
# [8] = A CellTox Green Cytotoxicity Assay to monitor cytotoxicity in HepG2 cells - 40 hour (AID 1224879); note: nearly all actives have a fitted effect of over 40% in size; note: potency is the fitted concentration of half-maximal effect
# Procedure, shortened: as §3
# [9] = qHTS RealTime-Glo MT Cell Viability Assay in HEK293 cells - 0 hour (AID 1224880)
# Procedure, shortened: (§5)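 Tox21 screen in HEK293 using RealTime-Glo MT chemistry, with cells and reagent co-dispensed. Luminescence proportional to viable cell number was captured at intervals during 40 h compound exposure at 37 C.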
# [10] = A CellTox Green Cytotoxicity Assay to monitor cytotoxicity in HEK293 cells - 32 hour (AID 1224881); note: nearly all actives have a fitted effect of over 40% in size
# Procedure, shortened: as §1
# [11] = A CellTox Green Cytotoxicity Assay to monitor cytotoxicity in HepG2 cells - 0 hour (AID 1224882); note: nearly all actives have a fitted effect of over 35% in size
# Procedure, shortened: as §3
# [12] = A CellTox Green Cytotoxicity Assay to monitor cytotoxicity in HepG2 cells - 32 hour (AID 1224883); note: nearly all actives have a fitted effect of over 50% in size; note: potency is the fitted concentration of half-maximal effect
# Procedure, shortened: as §3
# [13] = A CellTox Green Cytotoxicity Assay to monitor cytotoxicity in HEK293 cells - 8 hour (AID 1224884); note: nearly all actives have a fitted effect of over 35% in size
# Procedure, shortened: as §1
# [14] = qHTS RealTime-Glo MT Cell Viability Assay in HepG2 cells - 16 hour (AID 1224885); note: nearly all actives have a fitted effect of over 50% in size
# Procedure, shortened: as §4
# [15] = qHTS RealTime-Glo MT Cell Viability Assay in HEK293 cells - 24 hour (AID 1224886); note: top concentration of the series differs between compounds; nearly all actives have a fitted effect of over 50% in size
# Procedure, shortened: as §2
# [16] = qHTS RealTime-Glo MT Cell Viability Assay in HEK293 cells - 8 hour (AID 1224887)
# Procedure, shortened: as §5
# [17] = A CellTox Green Cytotoxicity Assay to monitor cytotoxicity in HEK293 cells - 16 hour (AID 1224888); note: nearly all actives have a fitted effect of over 35% in size
# Procedure, shortened: as §1
# [18] = qHTS RealTime-Glo MT Cell Viability Assay in HepG2 cells - 0 hour (AID 1224889); note: nearly all actives have a fitted effect of over 50% in size
# Procedure, shortened: as §4
# [19] = A CellTox Green Cytotoxicity Assay to monitor cytotoxicity in HepG2 cells - 8 hour (AID 1224890); note: nearly all actives have a fitted effect of over 45% in size
# Procedure, shortened: as §3
# [20] = qHTS RealTime-Glo MT Cell Viability Assay in HEK293 cells - 40 hour (AID 1224874); details: RealTime-Glo luminescence; max response: stronger effect = lower value; note: nearly all actives have a fitted effect of over 50% in size
# Procedure, shortened: as §5
smiles,measurement,setting,value
CN1CCN(C2=Nc3cc(F)ccc3Cc3ccccc32)CC1,Potency,[1],inactive
same,Potency,[2],inactive
same,outcome,[3],inactive
same,Potency,[4],inactive
same,Potency,[5],inactive
same,Potency,[6],inactive
same,Potency,[7],inactive
same,Potency,[8],inactive
same,outcome,[9],inactive
same,Potency,[10],inactive
same,Potency,[11],inactive
same,Potency,[12],inactive
same,Potency,[13],inactive
same,outcome,[14],inactive
same,Potency,[15],inactive
same,Potency,[16],inactive
same,Potency,[17],inactive
same,Potency,[18],inactive
same,Potency,[19],inactive
CC(C)CCCCCCc1ccc(OCCOCCO)cc1,Potency,[1],inactive
same,Potency,[2],inactive
same,outcome,[3],inactive
same,max response,[20],2.16%
same,Potency,[5],inactive
same,Potency,[6],inactive
same,Potency,[7],inactive
same,outcome,[9],inactive
same,Potency,[10],inactive
same,Potency,[11],inactive
same,Potency,[12],inactive
same,Potency,[13],inactive
same,outcome,[14],inactive
same,Potency,[15],inactive
same,Potency,[16],inactive
same,Potency,[17],inactive
same,Potency,[18],inactive
same,Potency,[19],inactive
Cc1ccsc1C(=CCCN1CCC[C@@H](C(=O)O)C1)c1sccc1C,Potency,[1],inactive
same,Potency,[2],inactive
same,outcome,[3],inactive
same,max response,[20],2.02%
same,Potency,[5],inactive
same,Potency,[6],inactive
same,Potency,[7],inactive
same,Potency,[8],inactive
same,outcome,[9],inactive
same,Potency,[10],inactive
same,Potency,[11],inactive
same,Potency,[12],inactive
same,Potency,[13],inactive
same,outcome,[14],inactive
same,Potency,[15],inactive
same,Potency,[16],inactive
same,Potency,[17],inactive
same,Potency,[18],inactive
same,Potency,[19],inactive
Cc1nnc(SCC2=C(C(=O)O)N3C(=O)[C@@H](NC(=O)Cn4cnnn4)[C@H]3SC2)s1,Potency,[1],inactive
same,Potency,[2],inactive
same,outcome,[3],inactive
same,max response,[20],6.83%
same,Potency,[5],inactive
same,Potency,[6],inactive
same,Potency,[7],inactive
same,outcome,[9],inactive
same,Potency,[10],inactive
same,Potency,[11],inactive
same,Potency,[12],inactive
same,Potency,[13],inactive
same,Potency,[15],inactive
same,Potency,[16],inactive
same,Potency,[17],inactive
same,Potency,[18],inactive
NC(Cc1ccc(F)cc1)C(=O)O (stereo unspecified),cytotoxicity increase,[1],10% [at 6.97 µM]
same,"activity change, negative = cytotoxicity",[2],1.36% [at 6.97 µM]
same,"viability change, negative = cytotoxic",[3],1.3% [at 6.97 µM]
same,max response,[20],2.65%
same,cytotoxicity increase,[5],8.03% [at 6.97 µM]
same,"activity change, negative = cytotoxic",[6],-6.06% [at 6.97 µM]
same,cytotoxicity,[7],7.85% [at 6.97 µM]
same,cytotoxicity increase,[8],7.77% [at 6.97 µM]
same,"activity change, negative = cytotoxicity",[9],-1.64% [at 6.97 µM]
same,cytotoxicity increase,[10],12.7% [at 6.97 µM]
same,cytotoxicity,[11],-0.531% [at 6.97 µM]
same,cytotoxicity increase,[12],8.52% [at 6.97 µM]
same,"activity change, negative = cytotoxic",[14],2.23% [at 6.97 µM]
same,"activity change, negative = cytotoxicity",[15],-0.156% [at 6.97 µM]
same,"activity change, negative = cytotoxicity",[16],1.39% [at 6.97 µM]
same,activity change,[17],"17.7% [at 6.97 µM, stronger effect = higher value]"
same,"activity change, negative = cytotoxicity",[18],18.9% [at 6.97 µM]
same,cytotoxicity increase,[19],1.46% [at 6.97 µM]
COc1ccccc1OCC(O)COC(N)=O (stereo unspecified),Potency,[1],inactive
same,Potency,[2],inactive
same,outcome,[3],inactive
same,max response,[20],12.1%
same,Potency,[5],inactive
same,Potency,[6],inactive
same,Potency,[7],inactive
same,Potency,[8],inactive
same,outcome,[9],inactive
same,Potency,[10],inactive
same,Potency,[11],inactive
same,Potency,[12],inactive
same,Potency,[13],inactive
same,outcome,[14],inactive
same,Potency,[15],inactive
same,Potency,[16],inactive
same,Potency,[17],inactive
same,Potency,[18],inactive
same,Potency,[19],inactive
N#CSCC(=O)O,Potency,[1],inactive
same,Potency,[2],inactive
same,outcome,[3],inactive
same,max response,[20],0.0274%
same,Potency,[5],inactive
same,Potency,[6],inactive
same,Potency,[7],inactive
same,outcome,[9],inactive
same,Potency,[10],inactive
same,Potency,[11],inactive
same,Potency,[12],inactive
same,Potency,[13],inactive
same,Potency,[15],inactive
same,Potency,[16],inactive
same,Potency,[17],inactive
same,Potency,[18],inactive
same,Potency,[19],inactive
C/C(=N\O)[C@@H](C)NCC(C)(C)CN[C@H](C)/C(C)=N/O,Potency,[1],inactive
same,Potency,[2],inactive
same,outcome,[3],inactive
same,max response,[20],0.121%
same,Potency,[5],inactive
same,Potency,[6],inactive
same,Potency,[7],inactive
same,Potency,[8],inactive
same,outcome,[9],inactive
same,Potency,[10],inactive
same,Potency,[11],inactive
same,Potency,[12],inactive
same,Potency,[15],inactive
same,Potency,[16],inactive
same,Potency,[17],inactive
same,Potency,[18],inactive
same,Potency,[19],inactive
O=C1CCCCC1C1CCCCC1 (stereo unspecified),Potency,[1],inactive
same,Potency,[2],inactive
same,outcome,[3],inactive
same,max response,[20],11.8%
same,Potency,[5],inactive
same,Potency,[6],inactive
same,Potency,[7],inactive
same,Potency,[8],inactive
same,outcome,[9],inactive
same,Potency,[10],inactive
same,Potency,[11],inactive
same,Potency,[12],inactive
same,outcome,[14],inactive
same,Potency,[15],inactive
same,Potency,[16],inactive
same,Potency,[17],inactive
same,Potency,[18],inactive
same,Potency,[19],inactive
CCCCc1ccc2nc(NC(=O)OC)[nH]c2c1,Potency,[1],inactive
same,Potency,[2],inactive
same,outcome,[3],inactive
same,Potency,[4],inactive
same,Potency,[5],inactive
same,Potency,[6],inactive
same,Potency,[7],inactive
same,Potency,[8],0.338 µM (active)
same,outcome,[9],inactive
same,Potency,[10],inactive
same,Potency,[11],inactive
same,Potency,[12],inactive
same,outcome,[14],inactive
same,Potency,[15],inactive
same,Potency,[16],inactive
same,Potency,[17],inactive
same,Potency,[18],inactive
same,Potency,[19],inactive
O=C(O)c1ccccc1Nc1cc(Cl)ccc1C(=O)O,cytotoxicity increase,[1],-12.4% [at 15.8 µM]
same,"activity change, negative = cytotoxicity",[2],1.77% [at 15.8 µM]
same,"viability change, negative = cytotoxic",[3],0.891% [at 15.8 µM]
same,max response,[20],2.59%
same,cytotoxicity increase,[5],1.42% [at 15.8 µM]
same,"activity change, negative = cytotoxic",[6],-8.29% [at 15.8 µM]
same,cytotoxicity,[7],9.31% [at 15.8 µM]
same,"activity change, negative = cytotoxicity",[9],-6.06% [at 15.8 µM]
same,cytotoxicity increase,[10],-11.6% [at 15.8 µM]
same,cytotoxicity,[11],-1.43% [at 15.8 µM]
same,cytotoxicity increase,[12],20.7% [at 15.8 µM]
same,cytotoxicity increase,[13],-18.6% [at 15.8 µM]
same,"activity change, negative = cytotoxic",[14],0.467% [at 15.8 µM]
same,"activity change, negative = cytotoxicity",[15],7.65% [at 15.8 µM]
same,"activity change, negative = cytotoxicity",[16],-4.99% [at 15.8 µM]
same,activity change,[17],"-3.78% [at 15.8 µM, stronger effect = higher value]"
same,"activity change, negative = cytotoxicity",[18],-2.93% [at 15.8 µM]
same,cytotoxicity increase,[19],7.19% [at 15.8 µM]
CCCS(=O)c1ccc2nc(NC(=O)OC)[nH]c2c1 (stereo unspecified),Potency,[1],inactive
same,Potency,[2],inactive
same,outcome,[3],inactive
same,Potency,[4],inactive
same,Potency,[5],inactive
same,Potency,[6],inactive
same,Potency,[7],inactive
same,Potency,[8],12 µM (active)
same,outcome,[9],inactive
same,Potency,[10],inactive
same,Potency,[11],inactive
same,Potency,[12],16.9 µM (active)
same,Potency,[13],inactive
same,outcome,[14],inactive
same,Potency,[15],inactive
same,Potency,[16],inactive
same,Potency,[17],inactive
same,Potency,[18],inactive
same,Potency,[19],inactive
